Results from paper PMC4336329 (PLoS ONE, 2015).
Screen size: about 310,000 compounds; about 2,200 (0.71%) showed an effect of 50% or more. The effect is printed as a negative number. The full list was thinned out, with strong results kept by preference.

Biological target: human ether-à-go-go-related gene (hERG) potassium channel (human, UniProt Q12809)
Test: primary screen, population patch clamp on CHO cells stably expressing hERG; higher = less effect of the substance

human ether-à-go-go-related gene (hERG) potassium channel, sequence (Q12809 whole entry, looked up): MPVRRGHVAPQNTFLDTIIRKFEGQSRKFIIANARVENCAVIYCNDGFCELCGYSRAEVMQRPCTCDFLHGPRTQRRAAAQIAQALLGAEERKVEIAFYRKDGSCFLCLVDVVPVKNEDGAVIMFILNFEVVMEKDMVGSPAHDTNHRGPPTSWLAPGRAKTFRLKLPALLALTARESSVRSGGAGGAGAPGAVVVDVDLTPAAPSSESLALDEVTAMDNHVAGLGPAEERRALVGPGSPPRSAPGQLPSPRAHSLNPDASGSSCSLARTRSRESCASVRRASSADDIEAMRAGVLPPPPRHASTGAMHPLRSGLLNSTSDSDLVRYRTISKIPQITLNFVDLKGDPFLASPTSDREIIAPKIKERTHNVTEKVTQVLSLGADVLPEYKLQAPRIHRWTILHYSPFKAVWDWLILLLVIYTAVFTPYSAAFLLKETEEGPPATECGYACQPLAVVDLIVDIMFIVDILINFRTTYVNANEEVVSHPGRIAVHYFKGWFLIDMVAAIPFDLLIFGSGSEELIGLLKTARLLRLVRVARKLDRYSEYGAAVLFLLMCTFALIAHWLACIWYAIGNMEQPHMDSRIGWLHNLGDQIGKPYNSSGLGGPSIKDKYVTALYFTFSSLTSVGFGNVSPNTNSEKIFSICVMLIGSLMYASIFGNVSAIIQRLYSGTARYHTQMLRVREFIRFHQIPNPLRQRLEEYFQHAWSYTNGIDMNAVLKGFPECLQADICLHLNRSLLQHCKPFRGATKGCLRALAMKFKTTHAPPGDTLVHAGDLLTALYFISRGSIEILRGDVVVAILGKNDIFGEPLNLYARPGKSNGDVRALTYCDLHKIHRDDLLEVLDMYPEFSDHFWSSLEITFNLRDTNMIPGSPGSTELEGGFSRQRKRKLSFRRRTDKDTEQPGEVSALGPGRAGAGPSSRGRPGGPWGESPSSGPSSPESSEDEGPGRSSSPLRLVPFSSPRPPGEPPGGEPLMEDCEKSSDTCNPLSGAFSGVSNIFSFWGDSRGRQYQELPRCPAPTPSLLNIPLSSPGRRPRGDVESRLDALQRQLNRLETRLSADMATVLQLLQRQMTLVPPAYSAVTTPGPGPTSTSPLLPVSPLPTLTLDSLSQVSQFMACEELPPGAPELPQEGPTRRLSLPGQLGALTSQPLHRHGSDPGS

Compared with `CCCCCOc1ccc(/C=C/c2c([N+](=O)[O-])c(=O)n(C)c(=O)n2C)cc1`, `CCCCCOc1ccc(C(C)(O)C(CN2CCOCC2)c2ccccc2)cc1` (stereo not shown) is lower in “hERG current change (%, negative = inhibition) at 1uM” value: 12.2% for the first, -3.26% for the second.

Going from `O=c1[nH]cnc2sc(-c3ccccc3)cc12` to `CC1(c2cnc(Nc3ccccc3)s2)CCC(=O)O1` (stereo not shown), the “hERG current change (%, negative = inhibition) at 1uM” value rises from 6.92% to 11.7%.

Compared with `COc1ccc(S(=O)(=O)NCc2c(-c3ccccc3)noc2C)c(OC)c1`, `COc1cccc(S(=O)(=O)Nc2noc3ccccc23)c1` is higher in “hERG current change (%, negative = inhibition) at 1uM” value: 3.4% for the first, 14% for the second.

First: CC1CCN(C(CNS(=O)(=O)c2ccccc2)c2ccccc2)CC1 (stereo not shown)
Second: OC(CN1CCN(Cc2ccccc2)CC1)c1ccccc1 (stereo not shown)
The “hERG current change (%, negative = inhibition) at 1uM” value of the first is higher: 3.61% for the first, 0.933% for the second.

Going from `Cc1ccccc1[C@]1(C)ON(c2ccccc2C(F)(F)F)C1=O` to `Nc1ccccc1SCC1CSc2nc3ccccc3c(=O)n21` (stereo not shown), the “hERG current change (%, negative = inhibition) at 1uM” value falls from 14.2% to -7.26%.

Going from `O=C(N/C(=C\c1ccc([N+](=O)[O-])cc1)C(=O)N1CCCCC1)c1ccc(Br)o1` to `O=C(N/C(=C\c1ccccc1)C(=O)N1CCCCC1)c1ccc(Br)o1`, the “hERG current change (%, negative = inhibition) at 1uM” value rises from -53.4% to -0.538%.

Compared with `CN1CCN(C(=O)/C(=C/c2ccc([N+](=O)[O-])cc2)NC(=O)c2ccccc2)CC1`, `CN1CCN(C(=O)/C(=C/c2cccc([N+](=O)[O-])c2)NC(=O)c2ccccc2)CC1` is higher in “hERG current change (%, negative = inhibition) at 1uM” value: -90.4% for the first, -46.5% for the second.

Going from `CC(C)(C)NC(=O)/C(=C\C=C\c1ccccc1)NC(=O)c1ccc([N+](=O)[O-])cc1` to `CNC(=O)/C(=C\C=C\c1ccccc1)NC(=O)c1ccc([N+](=O)[O-])cc1`, the “hERG current change (%, negative = inhibition) at 1uM” value falls from 11.2% to -85%.

Going from `O=C(N/C(=C\c1ccccc1)C(=O)N1CCCCCC1)c1ccccc1` to `O=C(N/C(=C\c1ccc([N+](=O)[O-])cc1)C(=O)N1CCCCC1)c1ccccc1`, the “hERG current change (%, negative = inhibition) at 1uM” value falls from 21.1% to -73.2%.

Compared with `CN(C)CCCNC(=O)/C(=C\C=C\c1ccccc1)NC(=O)c1ccc([N+](=O)[O-])cc1`, `O=C(N/C(=C/c1cccc([N+](=O)[O-])c1)C(=O)N1CCCC1)c1ccccc1` is higher in “hERG current change (%, negative = inhibition) at 1uM” value: -42% for the first, -0.775% for the second.

First: O=C(N/C(=C/c1ccccc1)C(=O)N1CCCCC1)c1ccc(Br)o1
Second: CN1CCN(C(=O)/C(=C/c2ccc(N(C)C)cc2)NC(=O)c2ccccc2)CC1
The “hERG current change (%, negative = inhibition) at 1uM” value of the first is lower: -0.572% for the first, 7.18% for the second.

Compared with `CC(=O)c1ccc(N2CCCCCC2)c(F)c1`, `CS(=O)(=O)N(CC(=O)N1CCCCCC1)c1cccc([N+](=O)[O-])c1` is higher in “hERG current change (%, negative = inhibition) at 1uM” value: 0.156% for the first, 2.29% for the second.

First: COc1ccc(OCC(=O)NCCCNC(=O)COc2ccc(OC)cc2)cc1
Second: CCOc1ccc(N(CC(=O)N/N=C/c2cccnc2)S(C)(=O)=O)cc1
The “hERG current change (%, negative = inhibition) at 1uM” value of the first is lower: 4.68% for the first, 12.9% for the second.

Going from `O=c1c2c3c(sc2nc2n1CCCCC2)CCC3` to `O=C1c2ccccc2C(=O)c2c1cccc2N1CCCC1`, the “hERG current change (%, negative = inhibition) at 1uM” value falls from 10.9% to 8.54%.

Going from `O=S1(=O)[C@H]2C[C@@H]3C=C[C@]2(CN1Cc1ccc(C(F)(F)F)cc1)O3` to `O=C(c1ccc2c(c1)OCO2)C1CCCN(Cc2ccc(OC(F)F)cc2)C1` (stereo not shown), the “hERG current change (%, negative = inhibition) at 1uM” value falls from 4.34% to -53%.

Going from `COc1ccc(CCNC(=O)CO/N=C/c2cc3c(cc2Br)OCO3)cc1OC` to `COc1cc(OC)c(OC)cc1CN1CCCC(C(=O)c2ccc3c(c2)OCO3)C1` (stereo not shown), the “hERG current change (%, negative = inhibition) at 1uM” value falls from 14.5% to -27.7%.

Compared with `CC(OC(=O)/C(C#N)=C/c1ccc(N(C)C)cc1)C(=O)NCc1ccco1` (stereo not shown), `CN(C)c1ccc(NC(=O)CSc2nc3ccccc3c(=O)n2CC2CCCO2)cc1` (stereo not shown) is higher in “hERG current change (%, negative = inhibition) at 1uM” value: 6.56% for the first, 17.3% for the second.

Going from `C[C@@H](C(=O)Nc1ccc2ccccc2c1)[C@@H]1C[C@@]1(C)[C@@H](NC(=O)OCc1ccccc1)c1ccccc1` to `O=C(Nc1ccccc1SCC1CSc2nc3ccccc3c(=O)n21)c1ccccc1` (stereo not shown), the “hERG current change (%, negative = inhibition) at 1uM” value falls from 14.3% to -24.7%.

First: CCOC(=O)C1=C(CSc2nncn2C)NC(=O)NC1c1cc(OCC)ccc1OCC (stereo not shown)
Second: CCOC(=O)c1c(CSc2ccccc2)n(C)c2cc(Br)c(O)c(CN(C)C)c12
The “hERG current change (%, negative = inhibition) at 1uM” value of the first is higher: 5.34% for the first, -3.17% for the second.

First: Cc1ccc(NC(=O)CSc2nnc(Cn3cnc4ccccc43)o2)c(C)c1
Second: CCCN(CC1CC1)C(=O)CSc1nnc(-c2cc(-c3cccs3)nc3ccccc23)o1
The “hERG current change (%, negative = inhibition) at 1uM” value of the first is higher: 20.5% for the first, 6.71% for the second.

Compared with `Cc1cccc(C)c1N(CC(=O)N1CCCC1)S(C)(=O)=O`, `CS(=O)(=O)N(CC(=O)N1CCN(Cc2ccccc2)CC1)c1cccc(Cl)c1` is lower in “hERG current change (%, negative = inhibition) at 1uM” value: 16.2% for the first, -23% for the second.

First: CS(=O)(=O)N(CC(=O)N1CCc2ccccc2C1)c1ccc(Br)cc1
Second: CS(=O)(=O)N(CC(=O)N1CCN(Cc2ccccc2)CC1)c1cccc([N+](=O)[O-])c1
The “hERG current change (%, negative = inhibition) at 1uM” value of the first is higher: 13.4% for the first, -73.1% for the second.

First: CCNC(=O)CN(C1CCCCC1)S(C)(=O)=O
Second: COc1ccc(CN(C)C(=O)c2cc(S(=O)(=O)N3CCCCCC3)ccc2OC)cc1OC
The “hERG current change (%, negative = inhibition) at 1uM” value of the first is lower: 1.29% for the first, 4.44% for the second.

First: CCOC(=O)c1c(CSc2ccsc2)n(C)c2cc(Br)c(O)c(CN(C)C)c12.Cl
Second: CCOC(=O)c1c(CSc2ccc(C)cc2)n(C)c2cc(Br)c(O)c(CN(C)C)c12.Cl.O
The “hERG current change (%, negative = inhibition) at 1uM” value of the first is lower: -88.5% for the first, 18% for the second.

Going from `Cc1ccc(C(=O)Nc2ccccc2SCC2CSc3nc4ccccc4c(=O)n32)cc1` (stereo not shown) to `Cc1cccc(C(=O)Nc2ccccc2SCC2CSc3nc4ccccc4c(=O)n32)c1` (stereo not shown), the “hERG current change (%, negative = inhibition) at 1uM” value falls from -39% to -66.5%.

Compared with `O=C(Nc1ccccc1SCC1CSc2nc3ccccc3c(=O)n21)c1cccc(Cl)c1` (stereo not shown), `O=C(Nc1ccccc1SCC1CSc2nc3ccccc3c(=O)n21)c1ccccc1Cl` (stereo not shown) is lower in “hERG current change (%, negative = inhibition) at 1uM” value: -49.6% for the first, -53.2% for the second.

Going from `CCOC(=O)C(C(=O)OCC)C(Nc1cccc(Br)c1)c1ccccc1` (stereo not shown) to `Cc1ccc(NC(=O)COC(=O)CN2C(=O)COc3ccccc32)cc1`, the “hERG current change (%, negative = inhibition) at 1uM” value falls from 14.1% to 13.2%.

Going from `Cc1[nH]c2ccccc2c1-c1ccc(Cl)nn1` to `CS(=O)(=O)c1ccc(-n2nnc3ccccc32)c([N+](=O)[O-])c1`, the “hERG current change (%, negative = inhibition) at 1uM” value falls from 13.8% to 10.8%.

First: O=C(c1cccc([N+](=O)[O-])c1)N1CCN(C/C=C/c2ccccc2)CC1
Second: O=C(/C=C/c1cccc([N+](=O)[O-])c1)N1CCN(Cc2ccccc2)CC1
The “hERG current change (%, negative = inhibition) at 1uM” value of the first is lower: -21% for the first, -20.3% for the second.

First: O=C(c1cccc([N+](=O)[O-])c1)N1CCN(C(=O)c2ccco2)CC1
Second: O=C(/C=C/c1cccc([N+](=O)[O-])c1)N1CCN(C(=O)c2ccco2)CC1
The “hERG current change (%, negative = inhibition) at 1uM” value of the first is higher: 0.101% for the first, -53.4% for the second.

Going from `O=[N+]([O-])c1ccc(C(O)CN2CCN(Cc3ccccc3)CC2)cc1` (stereo not shown) to `O=[N+]([O-])c1ccc(C(O)CN2CCN(C/C=C/c3ccccc3)CC2)cc1` (stereo not shown), the “hERG current change (%, negative = inhibition) at 1uM” value falls from -73% to -85.5%.

First: O=[N+]([O-])c1ccc(C(O)CN2CCOCC2)cc1 (stereo not shown)
Second: O=[N+]([O-])c1ccc(C(O)CN2CCN(c3ccccc3)CC2)cc1 (stereo not shown)
The “hERG current change (%, negative = inhibition) at 1uM” value of the first is higher: 18.6% for the first, -2.31% for the second.

Going from `O=C(/C=C/c1ccccc1)N1CCN(C(=O)c2ccco2)CC1` to `O=C(/C=C/c1ccc(Cl)cc1)N1CCN(Cc2ccccc2)CC1`, the “hERG current change (%, negative = inhibition) at 1uM” value rises from -13.1% to -12.8%.

Compared with `CCc1ccccc1NC(=O)c1ccc(Cn2cc([N+](=O)[O-])cn2)cc1`, `O=C(/C=C/c1ccc([N+](=O)[O-])cc1)N1CCN(Cc2ccccc2)CC1` is lower in “hERG current change (%, negative = inhibition) at 1uM” value: -3.78% for the first, -63.8% for the second.

Going from `COc1ccc(N2CCN(C(=O)c3ccc(N4CCCCS4(=O)=O)cc3)CC2)cc1` to `O=C(/C=C/c1ccc(Cl)cc1)N1CCN(c2ccc([N+](=O)[O-])c(N3CCOCC3)c2)CC1`, the “hERG current change (%, negative = inhibition) at 1uM” value falls from 10.7% to -11.1%.

First: Cc1ccc(-c2ccnc3c(Cl)c(C)nn23)cc1
Second: Cc1cccnc1NC(=O)Nc1cccc2ccccc12
The “hERG current change (%, negative = inhibition) at 1uM” value of the first is higher: 13.3% for the first, 0.589% for the second.

Compared with `COc1cc2c(cc1OC)C(=S)NC(C)(C)C2`, `COc1cc(S(=O)(=O)NCC2OCCc3ccccc32)ccc1-n1cnnn1` (stereo not shown) is lower in “hERG current change (%, negative = inhibition) at 1uM” value: 14.8% for the first, -7.28% for the second.

Compared with `CC(=O)N1CCN(C(=O)C2(NC(=O)Nc3ccccc3Cl)CCCCC2)CC1`, `O=C(/C=C/c1ccc(Cl)cc1)N1CCN(c2ccccc2[N+](=O)[O-])CC1` is lower in “hERG current change (%, negative = inhibition) at 1uM” value: 14.2% for the first, -33.6% for the second.

First: CC(=O)Oc1c(C)c2c3c(c1OC(C)=O)[C@@H](C)CC[C@@H]3[C@@H](C)C[C@H]2C=C(C)C
Second: Cc1ccc(CN2CCCC(C(=O)c3ccc4c(c3)OCO4)C2)cc1C (stereo not shown)
The “hERG current change (%, negative = inhibition) at 1uM” value of the first is higher: 11.1% for the first, -27.1% for the second.

Going from `O=C(/C=C/c1ccc(Cl)cc1)N1CCN(c2ccc(Cl)cc2[N+](=O)[O-])CC1` to `O=C1c2ccccc2C(=O)c2c1cccc2N1CCN(CCO)CC1`, the “hERG current change (%, negative = inhibition) at 1uM” value rises from -81.4% to -64.7%.

Going from `O=C1c2ccccc2C(=O)c2c1cccc2N1CCN(Cc2ccccc2)CC1` to `Cc1ccsc1C(=O)C1CCCN(Cc2ccc(-n3cccn3)cc2)C1` (stereo not shown), the “hERG current change (%, negative = inhibition) at 1uM” value rises from -6.21% to -3.18%.

Compared with `Cc1cccc(NS(=O)(=O)c2ccc3c(c2)NC(=O)CC(=O)N3)c1`, `Cc1ccc(-n2cccn2)c(CN2CCCC(C(=O)c3ccc4c(c3)OCO4)C2)c1` (stereo not shown) is lower in “hERG current change (%, negative = inhibition) at 1uM” value: 18.4% for the first, -83.5% for the second.

Going from `O=C(c1ccc2c(c1)OCO2)C1CCCN(Cc2ccc(F)c(F)c2)C1` (stereo not shown) to `O=C(c1ccc2c(c1)OCO2)C1CCCN(Cc2c(F)cccc2Cl)C1` (stereo not shown), the “hERG current change (%, negative = inhibition) at 1uM” value falls from 5.03% to 0.9%.

First: O=C(c1ccc2c(c1)OCO2)C1CCCN(Cc2ccc3cccc(F)c3n2)C1 (stereo not shown)
Second: Cc1cccc(CN2CCCC(C(=O)c3ccc4c(c3)OCO4)C2)n1 (stereo not shown)
The “hERG current change (%, negative = inhibition) at 1uM” value of the first is lower: -81.5% for the first, -16.8% for the second.

Going from `Cc1ccc(-n2cccn2)c(CN2CCCC(C(=O)c3sccc3C)C2)c1` (stereo not shown) to `Cc1ccsc1C(=O)C1CCCN(Cc2cc(F)ccc2-n2cccn2)C1` (stereo not shown), the “hERG current change (%, negative = inhibition) at 1uM” value rises from -82.8% to -45.5%.

`O=C(c1ccc2c(c1)OCO2)C1CCCN(Cc2ccccc2OC(F)F)C1` (stereo not shown) was tested, and the “hERG current change (%, negative = inhibition) at 1uM” value was -16.9%.
